# HCMV inh = inhibitors of human cytomegalovirus | 4.5% of 410,000 active | HFF cells, HCMV-luciferase reporter, 72 h; hits give low values | activity change, negative = inhibition, % at 57.5 µM; in the data active means activity change below about -60%; inconclusive means no clear call, values can overlap the other calls; inactive means above about -39%
#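 Human foreskin fibroblasts infected with luciferase-reporter HCMV at MOI 1 PFU/cell, compounds at two doses. Luciferase measured 72 h post infection; normalized to buffer-only basal and Salinomycin (10uM) controls.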
# Tb PYK inh = T. brucei pyruvate kinase inhibition; Q57TT1; TbPYK enzyme, Kinase-Glo Plus ATP luminescence, 45 min; Potency, µM (doses to about 76.8 µM), hits mostly inhibitors; 0.12% of 410,000 active; AID 624173; further: nearly all actives have a fitted effect of over 50% in size
#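 Readout: single end-point luminescence (Kinase-Glo Plus, 10 min). Reaction conditions were TbPYK/substrate plus 130 uM ADP, 45 min at RT, pH 7.2 TEA buffer. No-enzyme wells served as controls, and data were normalized before concentration-response fitting.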
# Sm TGR block = S. mansoni TGR enzyme inhibition. purified TGR, DTNB reduction, TNB absorbance 405 nm. Potency, µM (titrated, usually from 114 µM), actives largely listed as inhibitors. 3% of 360,000 active. AID 485364; further: nearly all actives have a fitted effect of over 60% in size
#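 First, TGR (20 nM dispensed) and NADPH were mixed with compound. Second, a 15 min room-temperature incubation followed. Third, further NADPH and then DTNB were added to start the reaction. Finally, TNB absorbance was monitored kinetically.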
# RE007 growth inh = less growth of the S. pombe RE007 Vpr strain; 0.21% of 360,000 active; S. pombe RE007 Vpr strain, BacTiter-Glo ATP luminescence, 24 h; Potency, µM (doses to about 92.2 µM), actives largely listed as inhibitors; active means well fitted falling curve with a large enough effect; inconclusive means small, poorly fitted or top-dose-only effect; inactive means no such curve, though single readings can be large or run the other way; further: nearly all actives have a fitted effect of over 50% in size
#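 Fission yeast RE007 carrying one integrated HIV-1 vpr copy, seeded at OD 0.01 in PMG+AL medium with 23 nL pinned compound. Grown 24 h at 30 degrees; viability read by BacTiter-Glo luminescence after 5 min.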
# Giardia FBPA inh-1 = Giardia lamblia aldolase inhibition | purified Giardia FBPA | Potency, µM (doses to about 59.6 µM), usual class: inhibitors | 0.71% of 290,000 active; further: nearly all actives have a fitted effect of over 55% in size
# Target sequence (A8B2U2 whole entry, looked up): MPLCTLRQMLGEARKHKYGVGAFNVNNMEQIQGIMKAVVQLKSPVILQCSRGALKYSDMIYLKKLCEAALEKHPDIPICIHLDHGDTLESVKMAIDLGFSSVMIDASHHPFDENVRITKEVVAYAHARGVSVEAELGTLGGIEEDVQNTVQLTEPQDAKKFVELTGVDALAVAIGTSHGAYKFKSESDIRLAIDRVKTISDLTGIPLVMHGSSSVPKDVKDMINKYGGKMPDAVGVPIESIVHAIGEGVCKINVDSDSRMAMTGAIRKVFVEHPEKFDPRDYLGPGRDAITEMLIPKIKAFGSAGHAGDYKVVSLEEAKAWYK
#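 40 nM FBPA preincubated 10 min at RT with compound (up to 57.5 uM final), then substrate plus GAPDH/TPI/NAD/arsenate coupling and diaphorase/resazurin added. Fluorescence read after 20 min at RT, 525/598 nm.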
# FMDV inh = antivirals against foot and mouth disease virus; FMDV antiviral cell-based qHTS; AID 1159524; 1.2% of 410,000 active; Potency, µM (series often up to 57.9 µM), hits mostly inhibitors; calls by dose curve; tested in HEK293T cells; further: read-out not given here; nearly all actives have a fitted effect of over 45% in size
# Giardia growth = blocks growth of Giardia lamblia trophozoites; Potency, µM (doses to about 57.5 µM), usual class: inhibitors; 5% of 1,500 active; Giardia lamblia trophozoite growth inhibition; shares compounds with Giardia FBPA inh-1;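 further: trophozoites exposed to compound for 48 h at 37 °C; nearly all actives have a fitted effect of over 70% in size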
# Mammal cell tox = toxic to mammalian cells in Giardia aldolase counter-screen. shares compounds with Giardia FBPA inh-1. mammalian cell viability counter-screen, qHTS. Potency, µM (titrated, usually from 57.5 µM), hits mostly inhibitors. 4% of 1,500 active. AID 2786;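 further: Chinese hamster ovary cells used as mammalian cytotoxicity surrogate; viability measured as cellular ATP by luminescence; compound exposure lasted 48 h before reading; nearly all actives have a fitted effect of over 60% in size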
# Giardia FBPA inh-2 = confirmation of Giardia fructose-bisphosphate aldolase inhibitors; Potency, µM (series often up to 57.5 µM), most hits filed as inhibitors; shares compounds with Giardia FBPA inh-1; purified Giardia aldolase enzyme activity, qHTS; 5% of 1,500 active; further: nearly all actives have a fitted effect of over 45% in size
# Rabbit FBPA inh = rabbit FBP aldolase inhibition by Giardia aldolase hits. shares compounds with Giardia FBPA inh-1. Rabbit muscle FBPA enzyme inhibition, selectivity counter-screen. Potency, µM (highest dose often 57.5 µM), most hits filed as inhibitors. 4% of 1,500 active. AID 2794; further: nearly all actives have a fitted effect of over 60% in size
# Target sequence (P00883 whole entry, looked up): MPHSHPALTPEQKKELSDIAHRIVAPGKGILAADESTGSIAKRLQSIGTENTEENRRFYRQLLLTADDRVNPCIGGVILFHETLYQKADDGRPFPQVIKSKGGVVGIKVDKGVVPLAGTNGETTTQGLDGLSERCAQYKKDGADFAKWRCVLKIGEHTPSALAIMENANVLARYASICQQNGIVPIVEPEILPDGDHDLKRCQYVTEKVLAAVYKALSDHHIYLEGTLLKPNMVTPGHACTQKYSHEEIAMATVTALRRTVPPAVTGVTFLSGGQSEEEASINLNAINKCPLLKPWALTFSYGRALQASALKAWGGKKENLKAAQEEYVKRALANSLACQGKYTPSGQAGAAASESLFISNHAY
# GAPDH counter = counter-screen for Giardia aldolase inhibitors: GAPDH coupling enzyme; 6% of 1,500 active; GAPDH coupling enzyme counterscreen, biochemical, qHTS; shares compounds with Giardia FBPA inh-1; AID 2795; Potency, µM (doses to about 57.5 µM), most hits filed as inhibitors; further: nearly all actives have a fitted effect of over 55% in size
# Hits are given with their value; 0 = inactive; ? = inconclusive; - = no result given; [ ] = another dose, or the depositor's remark. Sampled rows, rich in hits. Any-hit rate of the full collection: about 7.7%. Unless noted, the call rests on the fitted dose curve; in most records, active means well fitted curve in the direction sought with a large enough effect; inconclusive means small, poorly fitted or top-dose-only effect, or another doubt; inactive means no such curve, though single readings can be large; an effect the other way counts as inactive or inconclusive.
SMILES,HCMV inh,Tb PYK inh,Sm TGR block,RE007 growth inh,Giardia FBPA inh-1,FMDV inh,Giardia growth,Mammal cell tox,Giardia FBPA inh-2,Rabbit FBPA inh,GAPDH counter
O=C(COC(=O)/C=C/c1ccco1)NCc1ccccc1,0,0,0,0,0,0,-,-,-,-,-
COc1ccc(NC(=O)c2sc3nc(-c4cc5ccc(OC)cc5oc4=O)[nH]c(=O)c3c2C)cc1,0,0,0,-,-,0,-,-,-,-,-
COc1ccc(/C=N/Nc2nccnc2Cl)c(OC)c1,0,0,-,0,0,0,-,-,-,-,-
Cc1ccc(C(C)C)cc1OCCn1cncn1,0,0,0,0,22µM,0,0[10.4 µM],0,0,0,?
CCN(CC)CCN(Cc1cc2cc3c(cc2[nH]c1=O)OCO3)C(=S)NCC1CCCO1 (stereo not given),0,0,-,0,0,0,-,-,-,-,-
COc1ccccc1/C=C/CN1CCN(Cc2ccc(F)cc2)C(CCO)C1 (stereo not given),0,0,0,0,0,0,-,-,-,-,-
COc1ccc(CCN2CCC(CNC(=O)c3cnn(-c4ccccc4)c3C3CCN(C(=O)OC(C)(C)C)CC3)CC2)cc1,?,0[15.4 µM],0,-,-,0,-,-,-,-,-
CN1CC[C@@]2(C)c3cc(O)ccc3N(C)C2O1 (stereo not given in full),-,0,-,-,0.63µM,0,?,0,2.5µM,3.5µM,4.5µM
COc1cc2c(cc1OC)CN(C(=O)CN1CCN(S(=O)(=O)c3ccccc3Br)CC1)CC2,0,0,0,0,16µM,0,0,0,0,0,0
Cc1ccc(NC(=S)Nn2cnnc2)c(C)c1,0,-,0,-,13µM,-,0,0,0,0,0
CC(NCCC(Cc1ccccc1)c1ccco1)c1ccccc1 (stereo not given),0,0,0,0,0,0,-,-,-,-,-
COc1ccc(NC(=O)C2(C)CCN2Cc2ccccc2OC(F)F)cc1OC (stereo not given),0,0,-,0[18.4 µM],-,0,-,-,-,-,-
CCc1cccc(C)c1NC(=S)N(CCCN1CCOCC1)Cc1cccnc1,0,0,0,0,16µM,0,0,0,0,0,0
Cc1ccccc1-n1c(-c2ccc(=O)[nH]n2)n[nH]c1=S,0,?,0,0,6.3µM,0,0,0,0,0,0
CC(NC(=O)C1CCOCC1)c1nnc2n1CCN(Cc1ccc3cccnc3c1)CC2 (stereo not given),-,-,-,-,-,0,-,-,-,-,-
CO[C@@H]1COC(=O)[C@H](C)NC(=O)C/C=C\[C@@H](C)[C@H](OC)COC(=O)[C@H](C)NC(=O)C/C=C\[C@H]1C,-,-,-,-,0[12.9 µM],-,-,-,-,-,-
COc1ccc(-n2c(=S)[nH]c3[nH]ncc3c2=O)cc1,0,?,0,0,18µM,0,0[10.4 µM],0,0,0,0
COc1ccc(Br)cc1CN1CCN(C(=O)c2ccc(F)cc2)CC1,0,0,0,0,16µM,0,0,0,0,0,0
O=C(c1cccc(F)c1)N1CCN(Cc2cccc(Br)c2)CC1,0,0,0,0,14µM,0,0,0,0,0,0
COc1cc2c(cc1OC)[C@@H]1N(C)c3ccccc3[C@@]13CCN(S(=O)(=O)C(F)(F)F)C3=C2,0,-,-,-,-,-,-,-,-,-,-
COc1ccc(CN2CCN(Cc3ccco3)CC2)cc1OC,0,0,0,0,13µM,0,0[10.4 µM],0,0,0,0
COc1ccc(N(CC(=O)N2CCN(c3ccc(F)cc3)CC2)S(=O)(=O)c2c(C)nn(C)c2C)cc1,0,0,0,-,-,0,-,-,-,-,-
COc1cccc(OC)c1C(=O)Nc1sc2c(c1C(N)=O)CCN(Cc1ccccc1)C2,0,0,0,0,13µM,?,0,0,0,0,0
O=[N+]([O-])c1ccccc1CN1CCN(Cc2c[nH]c3ccccc23)CC1,0,0,0,0,20µM,0,0[10.4 µM],0,0,0,0
O=C(O)c1ccc[nH]c1=S,0,0,0,0,4.5µM,0,0,0,0,0,0
SMILES,HCMV inh,Tb PYK inh,Sm TGR block,RE007 growth inh,Giardia FBPA inh-1,FMDV inh,Giardia growth,Mammal cell tox,Giardia FBPA inh-2,Rabbit FBPA inh,GAPDH counter
CN(CC(=O)NCc1ccccc1)Cc1cccc(F)c1,0,0,0,0,10µM,0,0,0,0,0,0
[N-]=C=C1C(=O)NC(=O)C([n+]2ccc(-c3ccncc3)cc2)C1c1ccccc1C(F)(F)F (stereo not given),0,0,?,0,14µM,0,0,?,?,?,6.5µM
Nc1cccc2[nH]c(C(F)(F)F)nc12,0,0,?,0,20µM,0,0,?,?,0,0
CC(C)C1OC2(C)OC(=N)C1(C#N)C(C#N)(C#N)C2c1ccccc1 (stereo not given),?,0,?,0,0,0,-,-,-,-,-
COc1cccc(C(=O)Nc2cc(NC(=O)c3ccco3)ccc2OC)c1,0,0,0,0,0,0,-,-,-,-,-
CN(C)Cc1ccccc1-c1cncnc1Nc1ccccc1,-,-,-,-,0,0,-,-,-,-,-
COc1ccc(Br)cc1CN1CCN(Cc2c[nH]c3ccccc23)CC1,-100,0,0,0,14µM,0,16µM,0,0,0,0
O=c1cc2c(=O)oc3cc(O)c(O)oc3c2c(O)c1O,0,0,?,0,2.8µM,0,0[10.4 µM],0,0,?,0
COc1cc(Br)c(CNc2cc(C)ccc2C)cc1OC,?,0,0,0,20µM,?,0,0,0,0,0
Cc1ccccc1OCC(=O)Nc1sc2c(c1C(=O)OC(C)C)CCCC2,0,0,0,-,-,0,-,-,-,-,-
COc1ccc(C(=O)O)nc1C,0,0,0,-,4µM,0,0,0,0,0,0
COc1cccc(/C=C2\SC(=S)N(CCCC(=O)NC3=NCCS3)C2=O)c1,0,0,0,0,0,0,-,-,-,-,-
O=C(Nc1cccnc1)Nc1ccccc1Cl,0,0,0,0,0,0,-,-,-,-,-
O=C(Nc1ccccc1)C1CCN(S(=O)(=O)c2ccc3[nH]c4c(c3c2)CCCCC4)CC1,0,0[15.4 µM],0,-,-,0,-,-,-,-,-
CCC(=O)Nc1sc2c(c1C(=O)OC)CCN(Cc1ccccc1)C2,0,0,0,0,13µM,0,0,0,0,0,0
C=CCNC(=S)NN=C1CCC(c2ccccc2)CC1 (stereo not given),0,0,0,0,7.9µM,0,0,?,0,0,0

# Bioassay records from PubChem.
